In PubChem BioAssay AID2803 (The Scripps Research Institute Molecular Screening Center, 2010) one finds inhibition data, which are given here for 23 compounds.

Among all 2,000 compounds or so, about 1,300 (65%) were called active. Rule as the data show it: active = inhibition above about 43%; inactive = the rest. So high a share suggests a set chosen from earlier hits. A selection follows.

What is called inhibition is the share of the control response that was lost under treatment.

The target in the assay is Prolyl endopeptidase-like (Homo sapiens) (UniProt Q4J6C6). The experiment in a line: human PREPL enzyme inhibitors, confirmation, biochemical, fluorescence polarization (AID 2803).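 Also: 0% = protein with DMSO and 100% = wells lacking protein.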 As to conditions: recombinant PREPL, fluorescence polarization activity probe; at 5.96 µM; hits give high values. On the technique in general: Polarisation of emitted light reports the rotation of a fluorescent probe.
Sequence of Prolyl endopeptidase-like (Homo sapiens) (Q4J6C6 whole entry, looked up): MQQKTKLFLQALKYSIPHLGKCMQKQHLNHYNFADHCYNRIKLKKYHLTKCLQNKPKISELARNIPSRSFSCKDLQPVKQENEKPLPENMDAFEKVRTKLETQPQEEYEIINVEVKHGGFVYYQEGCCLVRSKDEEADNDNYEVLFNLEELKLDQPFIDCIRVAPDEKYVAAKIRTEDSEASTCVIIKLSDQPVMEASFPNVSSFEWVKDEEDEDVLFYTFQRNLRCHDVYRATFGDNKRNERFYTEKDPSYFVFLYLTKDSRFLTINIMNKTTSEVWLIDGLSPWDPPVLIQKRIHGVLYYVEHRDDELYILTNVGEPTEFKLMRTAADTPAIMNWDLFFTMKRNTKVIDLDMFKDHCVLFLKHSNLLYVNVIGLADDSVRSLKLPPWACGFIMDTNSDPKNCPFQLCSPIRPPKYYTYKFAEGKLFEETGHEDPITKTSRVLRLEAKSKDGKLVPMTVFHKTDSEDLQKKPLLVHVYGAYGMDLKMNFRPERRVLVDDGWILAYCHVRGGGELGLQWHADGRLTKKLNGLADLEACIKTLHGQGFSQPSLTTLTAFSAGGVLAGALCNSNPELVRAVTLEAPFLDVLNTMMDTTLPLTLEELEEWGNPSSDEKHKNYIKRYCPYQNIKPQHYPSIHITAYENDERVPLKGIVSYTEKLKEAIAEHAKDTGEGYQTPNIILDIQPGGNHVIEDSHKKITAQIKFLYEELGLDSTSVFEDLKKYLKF
In the case of `Cc1ccccc1OCC(=O)Nc1ccc(N2CCN(C(=O)C(C)C)CC2)c(Cl)c1`, the inhibition is 42.7% (inactive). In the case of `CC1CCN(C(=O)c2ccc3c(c2)NC(=O)CN3)CC1`, the inhibition was 12.2% (inactive). On to `O=C1N=C(N2CCc3ccccc3C2)S/C1=C\c1ccc(O)cc1`, for which the inhibition is 48.4% (active). With `CC(=O)N1CCN(c2ccc(NCc3ccc(C(C)C)cc3)cc2)CC1`, the inhibition was 61.9% (active). For the compound `O=C1N[C@H](Cc2c[nH]c3ccccc23)COC(=O)[C@H](Cc2ccc(F)cc2)C/C=C\C[C@H]1CC(=O)N(CCO)Cc1ccccc1`, the inhibition was 34.5% (inactive).

On to `Cc1ccc(NS(=O)(=O)c2ccc(N/N=C/c3ccccc3OCC(=O)O)c([N+](=O)[O-])c2)c(C)c1`, for which the inhibition is 46.4% (active). On to `CC(C)CCNc1nc(N2CCCC2)c2c(c1C#N)CCN(C)C2`, for which the inhibition was 49% (active).

With `CNCC[C@H](Oc1ccc(C(F)(F)F)cc1)c1ccccc1`, the inhibition is 55.1% (active). For `COc1cc2c(cc1O)[C@H](Cc1ccc(Oc3cc(C[C@@H]4NCCc5cc(OC)c(O)cc54)ccc3O)cc1)NCC2`, the inhibition was 37.1% (inactive). Consider `COC(=O)[C@H]1[C@H]2C[C@H]3c4[nH]c5ccccc5c4CCN3C[C@@H]2CC[C@@H]1O`, for which the inhibition is 22.4% (inactive).

`Nc1c(C(=O)c2cccs2)sc2nsc(SCCN3CCCCC3)c12`: the inhibition was 54.6% (active). For the compound `Nc1ccc(Nc2ccccc2)cc1`, the inhibition is 29.3% (inactive).

With `Oc1ccc2ccccc2c1N=Nc1nccs1`, the inhibition was 40.4% (inactive).

`O=C(c1cc(C(=O)N2CCN(c3ccc(F)cc3)CC2)cc([N+](=O)[O-])c1)N1CCN(c2ccc(F)cc2)CC1`: the inhibition was 47.8% (active). The figure for `Cc1ccc(Nc2ccccc2N)cc1` is 32.1% (inactive). The figure for `CC(C)n1cnc2c(NCc3ccccc3)cc(OCC3CCN(C)CC3)cc21` is 54.1% (active); for `CCN1C(=O)/C(=C\N2CCN(c3ccccc3)CC2)SC1=S` it is 54.7% (active). Take `COc1ccc(NC(C)=O)cc1NC(=O)CN1CCN(C2c3ccccc3-c3ccccc32)CC1`: the inhibition was 37.7% (inactive).

`O=C(NCc1ccccn1)c1ccc2nc(-c3ccco3)c(-c3ccco3)nc2c1`: the inhibition was 39.2% (inactive). With `CCOc1ccc2nc(N3CCCN(C(=O)Nc4ccccc4C)CC3)c(C#N)cc2c1`, the inhibition is 43.9% (active). Take `C[N+](C)(CCCCCC[N+](C)(C)CCCN1C(=O)c2cccc3cccc(c23)C1=O)CCCN1C(=O)c2cccc3cccc(c23)C1=O`: the inhibition was 56% (active). For `CC(C)(C)Nc1nc(-c2ccccn2)nc2ccccc12` the value was 62.5% (active); for `Cn1c(CCN2CCCCCC2)nc2cc(NC(=O)Nc3ccccc3)ccc21`, 38.1% (inactive).
